Assay results taken from PubChem BioAssay AID463173 (ICCB-Longwood Screening Facility, Harvard Medical School, 2010).
Out of some 52,000 compounds screened, about 4,300 (8.3%) were called active. The full list was thinned out, with actives kept by preference. Values without a mark were called inactive. No stated cut-off is given here; in the data, active means survival mostly below about 52% (no sharp cut-off); inactive means mostly above about 56%.

Each molecule was assayed on DeltatarO mutant (assay: growth inhibition of S. aureus wild type versus tarO mutant, primary screen, teichoic acid synthesis inhibitors, RN4220, OD600 (AID 463173)). Settings: OD600, 18 h, stronger effect = lower value, screened at 18.75 µg/mL (by protocol).
In the case of `Cc1cccc(NC(=O)CSc2ccc(-c3ccccn3)nn2)c1`, the survival is reported as 103%.
`CCc1nn(Cc2c(C)cc(C)cc2C)c(=O)c2cc3cc(C)ccc3n12` showed a survival of 88%.
`Cc1nc2c(C(=O)NCCc3ccccc3)c[nH]n2c(=O)c1Cc1ccccc1F` was tested, and the survival was -13% (active).
In the case of `Cc1ccc(S(=O)(=O)Nc2nnc(CC(C)(C)C)s2)cc1`, the survival is reported as 87%.
`COc1ccc(C2=Nc3ccc(OC(F)(F)F)cc3NC(c3cccnc3)=N2)cc1` gave a survival of 67%.
`COc1ccc(CNC(=O)c2cc3c(=O)n(Cc4ccco4)ccc3nc2C)c(OC)c1` showed a survival of 67%.
`CCOC(=O)c1cccc(NC(=O)CCn2c(-c3ccc(F)cc3)cc(C(=O)OCC)c2C)c1` gave a survival of 76%.
For `Cc1cc(C)cc(S(=O)(=O)Nc2cccc(-c3ccc(N4CCOCC4)nn3)c2)c1`, the survival was 86%.
With `Cn1c(-n2cccc2)c(-c2c(-c3ccccc3)[nH]c3c2c(=O)[nH]c(=O)n3C)c(=O)[nH]c1=O` the survival was 60%.
With `CCCCC1CCC(C(=O)N2CC(=O)Nc3ccc(Br)cc3C2c2ccc(F)cc2)CC1` (stereo not drawn) the survival was 55%.
Work on `CCCCN1C(=O)C(O)(c2c(C)[nH]c3ccccc23)c2ccccc21` (stereo not drawn) yielded a survival of 51%.
With `Cc1cc(C)c2oc(-c3cccc(NC(=O)c4ccc(Br)o4)c3)nc2c1` the survival was 34% (active).
Work on `CCOc1cc(NC(=S)NCCCN2CCOCC2)c(OCC)cc1NC(=O)C1CC1` yielded a survival of 94%.
`Cc1ccc(-c2nc(CS(=O)CC(=O)N3CCN(c4ccccc4)CC3)c(C)o2)cc1` (stereo not drawn) was tested, and the survival was 62%.
With `CCC(=O)Oc1c(Sc2ccc(C)cc2)c(C)nn1-c1ccccc1` the survival was 71%.
`CN(Cc1ccccc1)C(C(=O)NC1CCCCC1)c1ccc(Cl)cc1` (stereo not drawn) was tested, and the survival was 37% (active).
`CCOC(=O)c1ccccc1NC(=O)Cn1c(=O)n(Cc2nc(-c3ccccc3)no2)c(=O)c2ccccc21` showed a survival of 72%.
Molecule `Cc1cc(C)cc(C(=O)NCC(c2ccc(N(C)C)cc2)N2CCCC2)c1` (stereo not drawn) has a survival of 95%.
Molecule `Cc1nc(-c2ccc(S(=O)(=O)N3CCN(c4cccc(C(F)(F)F)c4)CC3)cc2)co1` has a survival of 67%.
`CN(Cc1ccc(F)cc1)S(=O)(=O)c1nnc(NC(=O)c2ccccc2Cl)s1` showed a survival of 85%.
Molecule `COc1ccc(C(C(=O)NC2CCCC2)N(Cc2ccco2)C(=O)Cn2nc(C(F)(F)F)c3c2CCCC3)cc1` (stereo not drawn) has a survival of 91%.
`Cc1cc2nnc(SCc3ccc(F)cc3)n2c2ccccc12` was tested, and the survival was -1% (active).
`Cc1cccc(Cc2c(C)nc3nc(SCc4ccccc4C)nn3c2C)c1` gave a survival of 95%.
With `N#Cc1nc(/C=C/c2ccc(F)cc2)oc1N1CCN(c2ccccc2)CC1` the survival was 73%.
For `COc1ccc(OC)c(CNC(=O)c2cnc(N(C)C)nc2)c1`, the survival was 71%.
`CCOc1ccc(NC(=O)Cc2coc3ccc(C)cc23)cc1` showed a survival of 106%.
`O=C(O)c1nnc(Cl)c2ccccc12` gave a survival of 91%.
In the case of `CCOc1ccc(CNC(=O)c2cc3c(=O)n(Cc4cccs4)ccc3nc2C)cc1`, the survival is reported as 112%.
`CCOc1ccc2nc(NCCNC(=O)C3CCCCC3)c(C#N)cc2c1` gave a survival of 106%.
In the case of `O=C(NC1CCCCC1)c1ccc(Cn2c(SCc3ccccc3F)nc3cccnc32)cc1`, the survival is reported as 80%.
For `CCC(C)NC(=O)C1CCN(C(=O)c2ccc(-n3ccc4ccccc43)s2)CC1` (stereo not drawn), the survival was 81%.
In the case of `CS(=O)(=O)c1ncc(N(Cc2ccccc2)Cc2ccco2)c(C(=O)Nc2cccc(C(F)(F)F)c2)n1`, the survival is reported as 52%.
`COc1ccc(CNC(=O)c2cc3c(=O)n(Cc4cccnc4)ccc3nc2C)cc1` was tested, and the survival was 37% (active).
Work on `O=C1/C(=C\c2cccnc2)SC(=S)N1C1CCS(=O)(=O)C1` (stereo not drawn) yielded a survival of 93%.
In the case of `CCOc1ccc(Nc2c(S(=O)(=O)c3ccccc3)cnc3ccc(F)cc23)cc1`, the survival is reported as 92%.
For `Cc1cccc(NC(=O)c2c(C)cc(C)nc2SCC(=O)c2ccccc2)c1`, the survival was 40% (active).
Work on `CCOc1ccc(/C=C/C(=O)Nc2sc3c(c2C(=O)OC)CCC3)cc1` yielded a survival of 75%.
For `O=C(CCCCn1c(=O)c2ccccc2n(Cc2ccc(Cl)cc2)c1=O)NCc1ccccc1Cl`, the survival was 97%.
`CCCOc1ccc(NC(=O)CC2C(=O)N(c3ccc(C)cc3)C(=O)N2C(C)C)cc1` (stereo not drawn) showed a survival of 128%.
`Cc1cc(N2CCCCC2)nc2ccc(NC(=O)c3cccc(Cl)c3)cc12` was tested, and the survival was 0% (active).
In the case of `COc1ccccc1CNC(=O)CSc1nc(=O)[nH]c2c1CCC2`, the survival is reported as 78%.
`COc1ccc(N2CCN(C(=O)Nc3cn(CC(C)C)c(=O)c4ccccc34)CC2)cc1` showed a survival of 83%.
`CCOc1ccc(NS(=O)(=O)c2ccc3[nH]cc(C(=O)N(C)Cc4ccccc4)c(=O)c3c2)cc1` was tested, and the survival was 6% (active).
`CN(C(=O)CCc1nc(-c2ccccc2F)no1)c1ccc(Cl)cc1` showed a survival of 56%.
Molecule `CC1=NN(c2ccccc2)C(c2ccccc2)C1` (stereo not drawn) has a survival of 101%.
In the case of `CCOc1ccccc1NC(=O)CSc1nnc(CC)c(CC)n1`, the survival is reported as 73%.
In the case of `CC1=C(C(=O)Nc2ccc(C)cc2C)C(c2cc(Br)ccc2F)n2ncc(C(=O)Nc3ccc(C)cc3)c2N1` (stereo not drawn), the survival is reported as 89%.
`Cc1noc(/C=C/N(C)C)c1S(=O)(=O)N1CCCC(C(=O)Nc2cccc(F)c2)C1` (stereo not drawn) gave a survival of 90%.
In the case of `Cc1cccc(NS(=O)(=O)c2ccc3c(c2)[C@H]2C=CC[C@H]2[C@@H](c2ccc(F)cc2)N3)c1`, the survival is reported as 39% (active).
For `COc1ccccc1N1CCN(c2nc3ccc(C)cc3nc2-n2nc(C)cc2C)CC1`, the survival was -5% (active).
For `Cc1ccccc1CCNC(=O)c1cc2cc(S(=O)(=O)N3CCCCC3)ccc2n1C`, the survival was 20% (active).
`COc1ccc(CCn2c(=O)c3cccnc3n(CC(=O)Nc3ccc(C)cc3C)c2=O)cc1OC` gave a survival of 78%.
With `COc1ccccc1NC(=O)Cn1c(=O)n(Cc2ccccc2)c(=O)c2sc3ccccc3c21` the survival was 68% (active).
`COc1ccccc1Cn1c(CNS(=O)(=O)c2ccc(CC(C)C)cc2)nc2cccnc21` was tested, and the survival was 95%.
For `Cc1cccc(Cn2c(C)c(C)c3cc(C(=O)NCc4ccco4)ccc32)c1`, the survival was 94%.
Molecule `COc1cc(C2N=C(N)Nc3nc4ccccc4n32)ccc1OCCC(C)C` (stereo not drawn) has a survival of 68%.
In the case of `CCC(=O)N1CCc2cc(Br)cc(S(=O)(=O)CCC(=O)N3CCN(c4cccc(C)c4)C(C)C3)c21` (stereo not drawn), the survival is reported as 65%.
Molecule `O=C(Nc1cccc(C(=O)OCc2cc(=O)n3c4c(sc3n2)CCCC4)c1)c1ccccc1` has a survival of 102%.
Work on `Cc1ccc(Cn2c(CNC(=O)c3ccccc3Br)nc3cccnc32)cc1` yielded a survival of 120%.
`COc1ccc2nc(NC(=O)c3nc(S(=O)(=O)Cc4ccccc4F)ncc3Cl)sc2c1` was tested, and the survival was 61%.
Molecule `CCOc1ccc(NC(=O)c2c(NC(=O)Cc3ccccc3)sc3c2CCCCC3)cc1` has a survival of 48%.
For `CC1CCCN(Cc2c(O)ccc3c(=O)c(-c4ccccc4Cl)c(C(F)(F)F)oc23)C1` (stereo not drawn), the survival was 43% (active).
In the case of `CC(=O)Nc1ccc(NC(=O)c2cc(-c3ccc4c(c3)OCCO4)on2)cc1`, the survival is reported as 118%.
For `Cc1ccc(C2=NN(CC(=O)NCCN(CC(C)C)CC(C)C)C(=O)CC2)cc1`, the survival was 131%.
With `COC(=O)c1c(-c2cccs2)csc1NC(=O)COc1ccccc1` the survival was 78%.
`O=C(c1ccc(CS(=O)c2ccccc2Cl)o1)N1CCN(c2cccc(C(F)(F)F)c2)CC1` (stereo not drawn) showed a survival of 60%.
`CCc1ccc(C2c3c(-c4cc(C)ccc4O)n[nH]c3C(=O)N2CCO)cc1` (stereo not drawn) gave a survival of 61%.
Work on `CN(C)c1ccc(-n2c(CCC(=O)O)ccc2-c2ccccc2)cc1` yielded a survival of 60%.
`COc1ccc(C(=O)N2c3ccc(C)cc3C(C)(c3ccccc3)CC2(C)C)cc1` (stereo not drawn) was tested, and the survival was 25% (active).
In the case of `CC(C)(C)c1ccc(OCC(=O)N(Cc2ccco2)Cc2ccccc2F)cc1`, the survival is reported as 78%.
`Cc1cccc(OCC(=O)NC(Cc2c[nH]c3ccccc23)C(=O)O)c1C` (stereo not drawn) gave a survival of 48%.
`CCOc1ccc(CNC(=O)CSc2nnc(C)c3c(C)n(-c4ccccc4)nc23)cc1` showed a survival of 82%.
For `CCc1nn(Cc2cccc(F)c2)c(=O)c2cc3cc(C)ccc3n12`, the survival was 40% (active).
In the case of `Cc1ccc(NC(=O)CSc2nc3nccnc3c(=O)n2CCc2c[nH]c3ccccc23)cc1C`, the survival is reported as 37% (active).
`Cc1cc(=O)c2cc(Br)ccc2[nH]1` showed a survival of 71%.
`COc1ccc(-c2cc(C(F)(F)F)nc(NCc3ccc(Cl)cc3)n2)cc1` was tested, and the survival was 3% (active).
With `Cc1cccc(NC(=O)CSc2nnc(-c3cccs3)o2)c1` the survival was 50%.
Work on `CCOc1cc(/C=C(\C#N)C(=O)Nc2ccc(C)cc2)ccc1OCc1cc(=O)n2nc(CC)sc2n1` yielded a survival of 68%.
Molecule `Cc1ccc(CNS(=O)(=O)c2cc3c(cc2C)NC(=O)CO3)cc1` has a survival of 79%.
Molecule `CS(=O)(=O)Nc1ccc(-c2nc3ccccc3s2)cc1` has a survival of 48%.
With `O=C(Nc1ccc(-c2cc(C(F)(F)F)nn2-c2ccccc2)cc1)c1cccc(F)c1` the survival was 26% (active).
`COc1ccc(NC(=O)c2cc(-c3ccccc3F)no2)cc1` showed a survival of 78%.
With `CCC1=C(c2ccc(C)cc2)S(=O)(=O)N=C1N1CCC(C(=O)Nc2ccccc2C(=O)OC)CC1` the survival was 89%.
`COc1ccc(OC)c(-n2c(=O)[nH]c3cc(C(=O)NCCc4ccc(OC)c(OC)c4)ccc3c2=O)c1` showed a survival of 76%.
Work on `CN(C)c1ccc(CNC(=O)c2sc3ncccc3c2-n2cccc2)cc1` yielded a survival of 102%.
Molecule `COc1ccc(NC(=O)C(C)n2nc(-c3ccc(C)c(C)c3)ccc2=O)cc1OC` (stereo not drawn) has a survival of 69%.
`O=S(=O)(c1ccccc1)c1nnn2c1nc(NCc1cccs1)c1sccc12` showed a survival of 87%.
`Cn1c(/C(C#N)=C/c2ccc(C(F)(F)F)cc2)nc2ccccc21` was tested, and the survival was 103%.
In the case of `Cc1ccccc1C(=O)Nc1nnc(S(=O)(=O)N2c3ccccc3CC2C)s1` (stereo not drawn), the survival is reported as 20% (active).
Work on `Cc1ccc(-n2c(CCC(=O)O)ccc2-c2cccs2)cc1C` yielded a survival of 46%.
With `CCc1ccc(-c2nn(CC(=O)NC3CCCCC3)c3c2cnc2ccc(C)cc23)cc1` the survival was 69%.
With `COC(=O)CC1Oc2ccc(C)cc2-n2cc(-c3ccc(C)cc3)nc21` (stereo not drawn) the survival was 37% (active).
For `CCN(CC)CCCNC(=O)C(=O)Nc1ccc2nc3n(c(=O)c2c1)CCCCC3`, the survival was 91%.
